Laboratory results published in paper PMC11024108.

Biological target: Septin-5 (UniProt Q9Z2Q6)
Test: cross-link between two proteins; cross-linking mass spectrometry

Septin-5, sequence (Q9Z2Q6 whole entry): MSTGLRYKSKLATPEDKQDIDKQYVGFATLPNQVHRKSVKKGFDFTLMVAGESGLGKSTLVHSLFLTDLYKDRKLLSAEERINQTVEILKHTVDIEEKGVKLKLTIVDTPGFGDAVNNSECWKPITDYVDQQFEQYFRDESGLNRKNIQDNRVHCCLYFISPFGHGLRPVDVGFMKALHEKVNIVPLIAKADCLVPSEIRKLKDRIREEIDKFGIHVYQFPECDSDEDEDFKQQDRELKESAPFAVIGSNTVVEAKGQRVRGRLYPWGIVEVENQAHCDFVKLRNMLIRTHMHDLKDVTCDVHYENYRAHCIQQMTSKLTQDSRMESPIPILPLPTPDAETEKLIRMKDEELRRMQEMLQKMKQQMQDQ

Listed as a hit, yes:
Septin-8, Q8CHH9
Septin-6, Q9R1T4
Septin-11, Q8C1B7
Septin-4, P28661
